# Data reported in PubChem BioAssay (NCATS).
# Results filed as inconclusive are left out. Entries that show only a call come without a potency. Active and inactive are the calls of the source. Calls follow the shape of the dose curve; as a rule, active = well fitted inhibition curve with a large enough effect; inconclusive = small, poorly fitted or top-dose-only effect; inactive = flat fitted curve, though single readings scatter.
# Target: Phospholipid hydroperoxide glutathione peroxidase GPX4 (Homo sapiens) (UniProt P36969)
# Sequence (P36969 whole entry, looked up): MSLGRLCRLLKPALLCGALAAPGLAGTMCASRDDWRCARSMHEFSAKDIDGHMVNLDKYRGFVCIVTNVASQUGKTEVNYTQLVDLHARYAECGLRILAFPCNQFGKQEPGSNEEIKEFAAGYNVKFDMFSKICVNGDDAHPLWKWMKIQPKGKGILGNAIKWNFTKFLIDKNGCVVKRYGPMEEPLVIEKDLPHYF
# Assay: Primary qHTS Assay for Inhibitors of Recombinant Selenoprotein Glutathione Peroxidase 4 (GPX4) (AID 1845192); also: nearly all actives have a fitted effect of over 65% in size
# Conditions: recombinant GPX4, GR-coupled NADPH fluorescence, 15 min; series mostly up to 50 µM
# Summary of the method: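 qHTS, GR-coupled: GPX4 200 nM + cpd 30 min RT → GSH 1 mM, NADPH 0.5 mM, GR 100 nM → CHP 0.5 mM start; fluor 340/450 at t0 and t15 min; no-enzyme wells as control.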
SMILES,Potency,outcome
CC(=O)[C@@]1(O)CC[C@H]2[C@@H]3C[C@H](C)C4=CC(=O)C=C[C@]4(C)[C@@]3(F)[C@@H](O)C[C@@]21C,inactive,–
CCOC(=O)OC(C)OC(=O)[C@@H]1N2C(=O)[C@@H](NC(=O)[C@H](N)c3ccccc3)[C@H]2SC1(C)C (stereo partly specified),inactive,–
CCCC(O)C(CC)CO (stereo unspecified),inactive,–
O=C(Cn1ccnc1[N+](=O)[O-])NCc1ccccc1,inactive,–
CC(=O)OCC(COC(C)=O)OC(C)=O,inactive,–
Cc1cc(C)c(NC(=O)CN(CC(=O)O)CC(=O)O)c(C)c1Br,inactive,–
CC(=O)N[C@@H](Cc1ccc(O)cc1)C(=O)O,inactive,–
CCOc1ccc(C(=O)OCCN(CC)CC)cc1,inactive,–
C[C@]1(Cn2ccnn2)[C@H](C(=O)O)N2C(=O)C[C@H]2S1(=O)=O,inactive,–
O=C(c1ccccc1)C(O)c1ccccc1 (stereo unspecified),inactive,–
CC1(C)S[C@@H]2[C@H](NC(=O)C(C(=O)O)c3ccccc3)C(=O)N2[C@H]1C(=O)O (stereo partly specified),inactive,–
Cc1cccc(C)c1NC(=O)CC12CCCN1CCC2,inactive,–
CCOc1ccccc1O[C@H](c1ccccc1)[C@H]1CNCCO1,inactive,–
NS(=O)(=O)c1cc(C2(O)NC(=O)c3ccccc32)ccc1Cl (stereo unspecified),inactive,–
CC(C)(C)C(=O)OCOC(=O)[C@@H]1N2C(=O)[C@@H](NC(=O)[C@H](N)c3ccccc3)[C@H]2SC1(C)C,inactive,–
O=C1C(c2[nH]c3ccccc3c2O)=Nc2ccccc21,inactive,–
CCOc1cc(NC(C)=O)ccc1C(=O)OC,inactive,–
CCCCC1(COC(=O)CCC(=O)O)C(=O)N(c2ccccc2)N(c2ccccc2)C1=O,inactive,–

SMILES,Potency,outcome
NCC1CCC(C(=O)Oc2ccc(CCC(=O)O)cc2)CC1 (stereo unspecified),inactive,–
NC(N)=NCCN1CCCCCCC1,–,inactive [at 0.409 µM]
OCc1ccc(Cl)cc1Cl,inactive,–
Cc1cc(O)cc(C)c1Cl,inactive,–
NS(=O)(=O)c1cc2c(cc1C(F)(F)F)NCNS2(=O)=O,inactive,–
CC(=O)N(CC(O)CO)c1c(I)c(C(=O)NCC(O)CO)c(I)c(C(=O)NCC(O)CO)c1I (stereo unspecified),inactive,–
COc1ccccc1OCC(O)CO (stereo unspecified),inactive,–
CC(=O)NCc1c(I)c(NC(C)=O)c(I)c(C(=O)O)c1I,inactive,–
COCC(=O)Nc1c(I)c(C(=O)NCC(O)CO)c(I)c(C(=O)N(C)CC(O)CO)c1I (stereo unspecified),inactive,–
CC(C)CCCC(C)CCCC(C)CCCCC(C)CCCC(C)CCCC(C)C (stereo unspecified),inactive,–
Cc1c(I)c(=O)n(-c2ccccc2)n1C,inactive,–
CC(C(=O)O)c1ccc2c(c1)Cc1cccnc1O2 (stereo unspecified),inactive,–
O=C(O)CCCCC1CCSS1 (stereo unspecified),inactive,–
CC[C@H](C)[C@H](N)C(=O)O,inactive,–
CC1(C)[C@@H](OC(=O)CCC(=O)O)CC[C@]2(C)[C@H]3C(=O)C=C4[C@@H]5C[C@@](C)(C(=O)O)CC[C@]5(C)CC[C@@]4(C)[C@]3(C)CC[C@@H]12,inactive,–
Cc1c(N(C)C)c(=O)n(-c2ccccc2)n1C,inactive,–
CC(C)=CCC/C(C)=C/CO,inactive,–
COc1ccc(C(=O)NCc2ccc(OCCN(C)C)cc2)cc1OC,inactive,–
